Test results as given in PubChem BioAssay AID1159580 (chemical genetic matrix, 2015).
Values joined by “and” are separate entries in the source; they are usually repeats but may differ in a detail not shown here. Equal values may be shown once. Screen size: about 5,500 compounds; about 2,000 (36%) were called active. Another 18% or so got no clear call; they are omitted. No stated cut-off is given here; in the data, active means normalized growth mostly below about 0.91 (no sharp cut-off); inconclusive means no clear call, values can overlap the other calls; inactive means mostly above about 0.92. Some of the results follow.

Experiment: chemical genetic growth profiling, strain panel (AID 1159580);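 further: tested at 20 µM; growth read once vehicle control cultures reached saturation at 30 °C; 1 = growth at the plate median or of vehicle wells; lower values mean less growth of the strain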
Conditions: S. cerevisiae deletion strains, growth OD

Measured: normalized growth

COC1=C[C@@H]2[C@@H]3Cc4ccc(OC)c(O)c4[C@]2(CCN3C)CC1=O
inactive: locus YAL013W, strain DEP1, active compounds read low 0.985 | locus YAL021C, strain ccr4, active compounds read low 1.01 | locus YAL026C, strain drs2, active compounds read low 1 | locus YAL030W, strain snc1, active compounds read low 1 | locus YBL061C, strain skt5, active compounds read low 1.01 | locus YBR009C, strain hhf1, active compounds read low 1 | locus YBR021W, strain FUR4, active compounds read low 1.04 | locus YBR023C, strain chs3, active compounds read low 1 | locus YBR171W, strain sec66, active compounds read low 0.983 | locus YBR229C, strain ROT2, active compounds read low 0.961 | locus YBR231C, strain swc5, active compounds read low 0.995 | locus YBR279W, strain paf1, active compounds read low 0.991 | locus YCL011C, strain gbp2, active compounds read low 1 | locus YCL016C, strain dcc1, active compounds read low 0.977 | locus YCL029C, strain bik1, active compounds read low 0.967 | locus YCL069W, strain vba3, active compounds read low 1.01 | locus YCR088W, strain abp1, active compounds read low 0.987 | locus YDL005C, strain med2, active compounds read low 0.997 | locus YDL035C, strain GPR1, active compounds read low 1 | locus YDL040C, strain nat1, active compounds read low 1 | locus YDL074C, strain BRE1, active compounds read low 0.952 | locus YDL101C, strain DUN1, active compounds read low 0.972 | locus YDL134C, strain PPH21, active compounds read low 0.981 | locus YDL185W, strain tfp1, active compounds read low 0.929 | locus YDL192W, strain arf1, active compounds read low 0.987 | locus YDR001C, strain nth1, active compounds read low 1 | locus YDR069C, strain doa4, active compounds read low 0.979 | locus YDR101C, strain arx1, active compounds read low 1 | locus YDR137W, strain rgp1, active compounds read low 0.972 | locus YDR150W, strain NUM1, active compounds read low 0.971 | locus YDR159W, strain sac3, active compounds read low 0.967 | locus YDR162C, strain NBP2, active compounds read low 0.969 | locus YDR195W, strain ref2 0.967 | locus YDR297W, strain sur2, active compounds read low 1 | locus YDR318W, strain mcm21, active compounds read low 0.995 | locus YDR334W, strain swr1, active compounds read low 0.984 | locus YDR335W, strain msn5, active compounds read low 0.986 | locus YDR388W, active compounds read low 0.984 | locus YDR392W, strain spt3, active compounds read low 0.988 | locus YDR502C, strain sam2, active compounds read low 0.986 | locus YEL003W, strain gim4, active compounds read low 1 | locus YEL037C, strain rad23, active compounds read low 0.999 | locus YEL061C, strain CIN8 (second series), active compounds read low 0.999 | locus YEL061C, strain CIN8, active compounds read low 0.982 | locus YER015W, strain faa2, active compounds read low 0.986 | locus YER016W, strain bim1, active compounds read low 1 | locus YER110C, active compounds read low 0.969 | locus YER111C, strain swi4, active compounds read low 1.01 | locus YER155C, strain BEM2 (second series), active compounds read low 1.01 | locus YER155C, strain BEM2, active compounds read low 1 | locus YER167W, strain BCK2, active compounds read low 1 | locus YFR010W, strain ubp6, active compounds read low 1.01 | locus YGL078C, strain dbp3, active compounds read low 0.971 | locus YGL086W, strain mad1, active compounds read low 0.99 | locus YGL167C, strain pmr1, active compounds read low 0.986 | locus YGL173C, strain kem1, active compounds read low 0.99 | locus YGL227W, strain vid30, active compounds read low 1 | locus YGL240W, strain doc1, active compounds read low 1 | locus YGL248W, strain PDE1, active compounds read low 0.972 | locus YGL253W, strain hxk2, active compounds read low 1.01 | locus YGR078C, strain PAC10, active compounds read low 0.965 | locus YGR135W, strain pre9, active compounds read low 0.959 | locus YGR229C, strain SMI1, active compounds read low 0.974 | locus YGR252W, strain gcn5, active compounds read low 1 | locus YHR013C, strain ard1, active compounds read low 0.962 | locus YHR027C, strain rpn1, active compounds read low 0.992 | locus YHR030C, strain SLT2, active compounds read low 1 and 1.03 | locus YHR079C, strain IRE1 (second series), active compounds read low 0.987 | locus YHR079C, strain IRE1, active compounds read low 1.03 | locus YHR094C, strain hxt1, active compounds read low 0.978 | locus YHR129C, strain ARP1, active compounds read low 0.996 | locus YHR142W, strain chs7, active compounds read low 0.999 | locus YHR200W, strain rpn10, active compounds read low 0.975 | locus YIL066C, strain RNR3, active compounds read low 0.972 | locus YIL073C, strain SPO22, active compounds read low 1.03 | locus YIL125W, strain kgd1, active compounds read low 0.968 | locus YIR030C, strain dcg1, active compounds read low 0.989 | locus YJL092W, strain hpr5, active compounds read low 0.997 | locus YJL095W, strain BCK1 (second series), active compounds read low 1 | locus YJL095W, strain BCK1, active compounds read low 0.963 and 1.03 | locus YJL115W, strain asf1, active compounds read low 1.01 | locus YJL129C, strain trk1, active compounds read low 0.977 | locus YJL134W, strain LCB3, active compounds read low 0.989 | locus YJL154C, strain vps35, active compounds read low 0.988 | locus YJL164C, strain tpk1, active compounds read low 0.997 | locus YJL166W, strain qcr8, active compounds read low 1 | locus YJL168C, strain set2, active compounds read low 0.982 | locus YJL187C, strain SWE1 (second series), active compounds read low 0.958 | locus YJR043C, strain POL32, active compounds read low 1.03 | locus YJR066W, strain TOR1, active compounds read low 0.97
